Shown are actives, neighbours in structure and some others; about 18% of the full set was active somewhere.
DT40 TDP1 no CPT – qHTS for Inhibitors of human tyrosyl-DNA phosphodiesterase 1 (TDP1): qHTS in cells in absence of CPT. DT40 Tdp1-/- hTDP1 cells, no CPT, ATP luminescence, 48 h. Potency, µM (top dose mostly 46.2 µM), usual class: inhibitors. hit rate 15% among 420,000. AID 686978, 2013; further: nearly all actives have a fitted effect of over 55% in size
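Stably hTDP1-transfected Tdp1-null chicken DT40 cells were treated with library compounds minus camptothecin and grown for at least 48 hr at 37 °C, after which cellular ATP was quantified by luminescence.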
TDP1 block – inhibitors of human tyrosyl-DNA phosphodiesterase TDP1; Q9NUW8; recombinant TDP1, AlphaScreen DNA substrate cleavage; Potency, µM (doses to about 130 µM), usual class: inhibitors; hit rate 0.28% among 350,000; AID 485290; further: nearly all actives have a fitted effect of over 40% in size
Target sequence (Q9NUW8 whole entry, looked up): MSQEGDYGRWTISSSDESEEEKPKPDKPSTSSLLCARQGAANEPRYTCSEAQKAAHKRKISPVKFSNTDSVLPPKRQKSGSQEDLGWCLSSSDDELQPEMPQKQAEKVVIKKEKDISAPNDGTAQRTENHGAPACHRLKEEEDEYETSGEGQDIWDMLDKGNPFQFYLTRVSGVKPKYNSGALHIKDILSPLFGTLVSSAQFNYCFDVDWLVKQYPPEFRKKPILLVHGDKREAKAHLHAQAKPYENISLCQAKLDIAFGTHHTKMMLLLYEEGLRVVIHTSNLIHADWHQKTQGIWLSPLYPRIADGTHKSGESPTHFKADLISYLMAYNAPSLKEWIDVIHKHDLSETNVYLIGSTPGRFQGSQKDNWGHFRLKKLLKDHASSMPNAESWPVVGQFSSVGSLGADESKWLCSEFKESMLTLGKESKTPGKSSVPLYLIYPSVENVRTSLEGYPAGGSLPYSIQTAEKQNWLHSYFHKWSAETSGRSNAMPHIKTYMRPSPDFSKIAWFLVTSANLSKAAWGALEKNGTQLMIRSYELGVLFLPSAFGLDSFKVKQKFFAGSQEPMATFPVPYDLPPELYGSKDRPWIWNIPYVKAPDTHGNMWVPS
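Compounds were preincubated with Tdp1 (1 nM final) for 15 min at room temperature before substrate (15 nM final) started a 5 min reaction; beads (10 ug/ml final) were then added for 10 min before AlphaScreen detection.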
CtBP-E1A blk – inhibitors of CtBP/E1A interaction | activity change, % (test concentration not listed) | hit rate 0.49% among 340,000 | AID 651724 | AlphaScreen GST-E1A/His-CtBP binding, 1536-well; active compounds read low; in the data active means activity change below about -65%; inconclusive means mostly about -30% to -63%
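In 5 uL wells, 23 nL compound meets equimolar GST-E1A and His-CtBP (5X stock 125 nM each) for 2 h, 37 °C. Beads (5X, 50 ug/mL) then 1 h, 37 °C, dark.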
DT40 TDP1 CPT – DT40-hTDP1 cell growth loss with CPT | chicken DT40 Tdp1-/-;hTDP1 cells + 20 nM CPT, ATP luminescence, 48 h | Potency, µM (titrated, usually from 46.2 µM), actives largely listed as inhibitors | hit rate 12% among 420,000; further: nearly all actives have a fitted effect of over 55% in size
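Cell growth measured by CellTiter-Glo luminescence after a minimum 48 h, 37 C compound exposure with 20 nM CPT in Tdp1-knockout DT40 cells stably expressing hTDP1, seeded 400/well; qHTS titration format.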
Six1-Eya2 blk – inhibitors of human Six1/Eya2 interaction; activity change, % (no concentration beside the values); Q15475+O00167; AlphaScreen GST-Six1/His-Eya2 binding, biochemical; active compounds read low; hit rate 0.56% among 360,000; AID 651725; in the data active means activity change below about -65%; inconclusive means mostly about -30% to -63%
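Six1/Eya2 binding was read as AlphaScreen signal after compounds were pinned into GST-Six1 plus His-tagged Eya2 (5X stock 250/500 nM) in pH 8.0 Tris/NaCl/TCEP buffer, beads added, then incubated 1 h, 37 C, dark.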
IL-1B inflam inh – inflammasome signaling inhibition, IL-1 beta readout; THP-1 LPS/ATP IL-1B secretion, AlphaLISA, 16 h; active compounds read low; activity change, % at 57.5 µM; hit rate 4.7% among 360,000; in the data active means activity change below about -50%; inconclusive means mostly about -30% to -49%
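THP-1 cells pretreated 1 hr with compounds (up to 57.5 uM final), then stimulated with LPS (250 ng/mL final) plus ATP (1.25 mM final); secreted IL-1B measured by AlphaLISA after 16 hr, decreased signal indicating inhibition.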
Numbers stand for hits. Unless noted, the call rests on the fitted dose curve; in most records, active means well fitted curve in the direction sought with a large enough effect; inconclusive means small, poorly fitted or top-dose-only effect, or another doubt; inactive means no such curve, though single readings can be large; an effect the other way counts as inactive or inconclusive.

C[N+]1(CC(=O)c2ccc(I)cc2)CCOCC1 was read as DT40 TDP1 no CPT inactive and DT40 TDP1 CPT inactive.
Cc1ccc(NC(=O)NCC2CCN(Cc3cccc(Cl)c3)CC2)cc1Cl was read as DT40 TDP1 no CPT 16µM, TDP1 block inactive, CtBP-E1A blk inactive, DT40 TDP1 CPT inconclusive, Six1-Eya2 blk inactive and IL-1B inflam inh -100.
N#Cc1ccc(OCC(=O)N/N=C2\CCc3ccccc32)cc1 was read as DT40 TDP1 no CPT inactive, TDP1 block inactive, CtBP-E1A blk inactive, DT40 TDP1 CPT inactive, Six1-Eya2 blk inactive and IL-1B inflam inh inactive.
For O=C(OCc1c(-c2ccccc2)ncc2ccccc12)c1ccc(Br)cc1 the results were DT40 TDP1 no CPT 13µM, TDP1 block inactive, CtBP-E1A blk inactive, DT40 TDP1 CPT inactive, Six1-Eya2 blk inactive and IL-1B inflam inh inactive.
For COc1ccc(C(=O)Nc2ccccc2C(=O)Nc2ccc(C(=O)O)cc2)cc1 the results were DT40 TDP1 no CPT inactive, TDP1 block inactive, CtBP-E1A blk inactive, DT40 TDP1 CPT inactive, Six1-Eya2 blk inactive and IL-1B inflam inh inactive.
Cc1cc2cc(CN(Cc3cccs3)S(=O)(=O)c3ccc4c(c3)OCCO4)c(=O)[nH]c2cc1C was read as DT40 TDP1 no CPT inconclusive, TDP1 block inactive, CtBP-E1A blk inactive, DT40 TDP1 CPT inconclusive, Six1-Eya2 blk inactive and IL-1B inflam inh inactive.
CCOC(=O)c1cccc(NS(=O)(=O)c2cc(-c3cnc(C4CC4)o3)ccc2C)c1 was read as DT40 TDP1 no CPT 2.06µM, TDP1 block inactive and DT40 TDP1 CPT 2.59µM.
`COc1ccc(C(=O)N=c2sc3ccccc3n2C)cc1OC` gave DT40 TDP1 no CPT 15µM, TDP1 block inactive, CtBP-E1A blk inactive, DT40 TDP1 CPT inconclusive, Six1-Eya2 blk inactive and IL-1B inflam inh inactive.
`CSc1ccc(Cl)c(C(=O)NCC(C)C)c1` gave DT40 TDP1 no CPT inactive, TDP1 block inactive, CtBP-E1A blk inactive, DT40 TDP1 CPT inactive, Six1-Eya2 blk inactive and IL-1B inflam inh inactive.
Screening CSc1ccccc1OCc1cc(C(=O)NCc2cnc(C)cn2)no1 returned DT40 TDP1 no CPT inactive, TDP1 block inactive, CtBP-E1A blk inactive, DT40 TDP1 CPT inactive, Six1-Eya2 blk inactive and IL-1B inflam inh inactive.
`COc1cccc(C(=O)NC2CCCc3ccccc32)c1` (centres undefined) gave DT40 TDP1 no CPT inactive, CtBP-E1A blk inactive, DT40 TDP1 CPT inactive, Six1-Eya2 blk inactive and IL-1B inflam inh inactive.
Screening COc1ccccc1CNc1nc(NCC2CC2)nc2ccsc12 returned DT40 TDP1 no CPT 20.6µM, CtBP-E1A blk inactive, DT40 TDP1 CPT 10.3µM, Six1-Eya2 blk inactive and IL-1B inflam inh -82.5.
`O=C(c1ncn(Cc2ccccc2)c1C(=O)N1CCN(c2ccccc2)CC1)N1CCN(c2ccccc2)CC1` gave DT40 TDP1 no CPT inactive, TDP1 block inactive, CtBP-E1A blk inactive, DT40 TDP1 CPT inconclusive, Six1-Eya2 blk inactive and IL-1B inflam inh inactive.
`COC(=O)C1=C[C@@H](C(=O)OC)[C@H]2C3=C(C(=O)[C@@]2(C)NC(=O)c2ccccc2)[C@H](C)C(C(=O)OC)=C(C(=O)OC)[C@@H]3C1` gave TDP1 block inactive.
`O=C(Nc1ccccc1N1CCN(C(=O)c2ccc(Cl)cc2)CC1)c1ccc(Br)cc1` gave DT40 TDP1 no CPT inactive, TDP1 block inactive, CtBP-E1A blk inactive, DT40 TDP1 CPT inconclusive, Six1-Eya2 blk inactive and IL-1B inflam inh inactive.
For COc1ccc(-c2csc(NC(=O)CSCC(=O)Nc3cc(C)on3)n2)cc1OC the results were DT40 TDP1 no CPT inconclusive, TDP1 block inactive, CtBP-E1A blk inconclusive, DT40 TDP1 CPT inconclusive, Six1-Eya2 blk inactive and IL-1B inflam inh inactive.
`Cc1ccc(O)c(-c2[nH]ncc2C(=O)c2ccc(Cl)cc2)c1` gave DT40 TDP1 no CPT inactive, CtBP-E1A blk inactive, DT40 TDP1 CPT inactive, Six1-Eya2 blk inactive and IL-1B inflam inh -85.6.
For O=S(=O)(NCCNC/C=C/c1ccc(Br)cc1)c1cccc2cnccc12 the results were DT40 TDP1 no CPT 24µM, TDP1 block inactive and DT40 TDP1 CPT 19µM.
O=C(CNS(=O)(=O)c1ccc(F)cc1)Nc1ccc(C(F)(F)F)cc1 was read as DT40 TDP1 no CPT 18µM, TDP1 block inactive, CtBP-E1A blk inactive, DT40 TDP1 CPT 18µM, Six1-Eya2 blk inactive and IL-1B inflam inh inactive.
Screening O=C(CSc1nnc(Cc2ccccc2)o1)c1ccc2c(c1)OCO2 returned DT40 TDP1 no CPT inactive, TDP1 block inactive, CtBP-E1A blk inactive, DT40 TDP1 CPT inactive, Six1-Eya2 blk inactive and IL-1B inflam inh inactive.
`O=C(CSc1nnc(C2CCCCC2)n1-c1ccccc1)NCc1ccco1` gave DT40 TDP1 no CPT 8.2µM, TDP1 block inactive, CtBP-E1A blk inactive, DT40 TDP1 CPT inconclusive, Six1-Eya2 blk inactive and IL-1B inflam inh inactive.
Cc1nc2c(ccc3nc(NC(=O)C4CC4)sc32)s1 was read as DT40 TDP1 no CPT inconclusive, TDP1 block inactive, CtBP-E1A blk inactive, DT40 TDP1 CPT inconclusive, Six1-Eya2 blk inactive and IL-1B inflam inh inconclusive.
Screening O=C(N/N=C/c1c(Cl)cccc1Cl)c1ccc(F)cc1 returned DT40 TDP1 no CPT inactive, TDP1 block inactive, CtBP-E1A blk inactive, DT40 TDP1 CPT inactive, Six1-Eya2 blk inactive and IL-1B inflam inh inactive.
`CCOC(=O)C1(Cc2cccc(F)c2)CCN(Cc2ccon2)CC1` gave DT40 TDP1 no CPT inconclusive, CtBP-E1A blk inactive, DT40 TDP1 CPT inactive, Six1-Eya2 blk inactive and IL-1B inflam inh inactive.
For Cc1cccc(OCCOC(=O)C2CCN(S(=O)(=O)c3cccs3)CC2)c1 the results were DT40 TDP1 no CPT inactive, TDP1 block inactive, CtBP-E1A blk inactive, DT40 TDP1 CPT inactive, Six1-Eya2 blk inactive and IL-1B inflam inh inactive.
Screening FC(F)(F)c1cc(-c2ccccc2)nc2cc(-c3ccccc3)nn12 returned DT40 TDP1 no CPT inactive, TDP1 block inactive and DT40 TDP1 CPT inactive.
For O=C(Nc1cc(Cl)cc(Cl)c1)C1CCC(=O)N1Cc1ccccc1Cl (centres undefined) the results were DT40 TDP1 no CPT inconclusive, TDP1 block inactive, CtBP-E1A blk inactive, DT40 TDP1 CPT 23µM, Six1-Eya2 blk inactive and IL-1B inflam inh inconclusive.

Compound activity: PubChem, National Center for Advancing Translational Sciences (NCATS)
